# Data reported in the supplement of paper PMC8728848.
# Many of the other results were omitted from the sample, so the strongest signals are more common in it than they were.
# B1: AT1G77380(17) (Arabidopsis thaliana), Q39134 (protein)
# chain: MVQNHQTVLAVDMPQTGGSKYLDDDGKNKRTGSVWTASAHIITAVIGSGVLSLAWATAQLGWLAGPVVMLLFSAVTYFTSSLLAACYRSGDPISGKRNYTYMDAVRSNLGGVKVTLCGIVQYLNIFGVAIGYTIASAISMMAIKRSNCFHKSGGKDPCHMNSNPYMIAFGLVQILFSQIPDFDQLWWLSILAAVMSFTYSSAGLALGIAQVVVNGKVKGSLTGISIGAVTETQKIWRTFQALGDIAFAYSYSIILIEIQDTVKSPPSEEKTMKKATLVSVSVTTMFYMLCGCMGYAAFGDLSPGNLLTGFGFYNPYWLLDIANAAIVIHLIGAYQVYCQPLFAFIEKQASIQFPDSEFIAKDIKIPIPGFKPLRLNVFRLIWRTVFVIITTVISMLLPFFNDVVGLLGALGFWPLTVYFPVEMYIAQKKIPRWSTRWVCLQVFSLGCLVVSIAAAAGSIAGVLLDLKSYKPFRSEY
# How the values were obtained:
# Assay in all cases: glycan array binding signal (z-score within array); higher = stronger binding
# Conditions in all cases: glycan notation: IUPAC condensed, linker removed
# GalNAc(b1-4)GlcNAc = biological target: GalNAc(b1-4)GlcNAc
# In short: (§1)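 The Consortium for Functional Glycomics database supplied 3228 glycan arrays, of which those lacking an available protein sequence were dropped. The binding signal, a within-array Z-score, was averaged across arrays of the same protein sequence and across linkers. Negative scores can be read as non-binding.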
# [1] = biological target: GalNAc(b1-4)GlcNAc(b1-2)Man(a1-3)[GalNAc(b1-4)GlcNAc(b1-2)Man(a1-6)]Man(b1-4)GlcNAc(b1-4)GlcNAc
# In short: as §1
# GalNAc3S(b1-4)GlcNAc3S = biological target: GalNAc3S(b1-4)GlcNAc3S
# In short: as §1
# Glc(b1-4)Glc = biological target: Glc(b1-4)Glc
# In short: as §1
# [2] = biological target: GlcNAc(b1-2)Man(a1-3)[GlcNAc(b1-4)][GlcNAc(b1-2)Man(a1-6)]Man(b1-4)GlcNAc(b1-4)GlcNAc
# In short: as §1
# [3] = biological target: GlcNAc(b1-2)[GlcNAc(b1-6)]Man(a1-6)[GlcNAc(b1-4)][GlcNAc(b1-2)Man(a1-3)]Man(b1-4)GlcNAc(b1-4)GlcNAc
# In short: as §1
# [4] = biological target: GlcNAc(b1-3)Gal(b1-4)GlcNAc(b1-3)Gal(b1-4)GlcNAc(b1-2)[GlcNAc(b1-3)Gal(b1-4)GlcNAc(b1-3)Gal(b1-4)GlcNAc(b1-6)]Man(a1-6)[GlcNAc(b1-3)Gal(b1-4)GlcNAc(b1-3)Gal(b1-4)GlcNAc(b1-2)Man(a1-3)]Man(b1-4)GlcNAc(b1-4)[Fuc(a1-6)]GlcNAc
# In short: as §1
# [5] = biological target: GlcNAc(b1-3)Gal(b1-4)GlcNAc(b1-3)Gal(b1-4)GlcNAc(b1-3)GalNAc
# In short: as §1
# GlcNAc(b1-6)GalNAc = biological target: GlcNAc(b1-6)GalNAc
# In short: as §1
# Kdn(a2-3)Gal(b1-4)Glc = biological target: Kdn(a2-3)Gal(b1-4)Glc
# In short: as §1
# [6] = biological target: Man(a1-2)Man(a1-3)[Man(a1-2)Man(a1-6)]Man(a1-6)[Man(a1-2)Man(a1-2)Man(a1-3)]Man(b1-4)GlcNAc(b1-4)GlcNAc
# In short: as §1
# [7] = biological target: Man(a1-2)Man(a1-6)[Man(a1-3)]Man(a1-6)[Man(a1-2)Man(a1-2)Man(a1-3)]Man
# In short: as §1
# [8] = biological target: Man(a1-3)[Man(a1-6)]Man(a1-6)[Man(a1-3)]Man
# In short: as §1
# Man(a1-6)Man = biological target: Man(a1-6)Man
# In short: as §1
# [9] = biological target: Neu5Ac(a2-3)Gal(b1-3)GlcNAc(b1-2)Man(a1-3)[Neu5Ac(a2-3)Gal(b1-3)GlcNAc(b1-2)Man(a1-6)]Man(b1-4)GlcNAc(b1-4)GlcNAc
# In short: as §1
# [10] = biological target: Neu5Ac(a2-3)Gal(b1-3)GlcNAc6S
# In short: as §1
# [11] = biological target: Neu5Ac(a2-3)Gal(b1-4)GlcNAc(b1-3)Gal(b1-3)GlcNAc
# In short: as §1
# [12] = biological target: Neu5Ac(a2-3)Gal(b1-4)GlcNAc6S
# In short: as §1
# [13] = biological target: Neu5Ac(a2-6)Gal(b1-4)GlcNAc(b1-2)Man(a1-3)Man(b1-4)GlcNAc(b1-4)GlcNAc
# In short: as §1
# [14] = biological target: Neu5Ac(a2-6)Gal(b1-4)GlcNAc(b1-2)Man(a1-3)[Man(a1-6)]Man(b1-4)GlcNAc(b1-4)GlcNAc
# In short: as §1
# [15] = biological target: Neu5Ac(a2-6)GlcNAc(b1-4)GlcNAc(b1-4)GlcNAc
# In short: as §1
# [16] = biological target: Neu5Ac(a2-8)Neu5Ac(a2-3)Gal(b1-3)GalNAc(b1-4)[Neu5Ac(a2-8)Neu5Ac(a2-3)]Gal(b1-4)Glc
# In short: as §1
# [17] = biological target: Neu5Ac(a2-8)Neu5Ac(a2-3)[Gal(b1-3)GalNAc(b1-4)]Gal(b1-4)Glc
# In short: as §1
# [18] = biological target: Neu5Gc(a2-3)Gal(b1-4)[Fuc(a1-3)]GlcNAc
# In short: as §1
binder,measurement,setting,value
B1,glycan array binding signal (z-score),GalNAc(b1-4)GlcNAc,2.31
same,glycan array binding signal (z-score),[1],7.58
same,glycan array binding signal (z-score),GalNAc3S(b1-4)GlcNAc3S,-0.031
same,glycan array binding signal (z-score),Glc(b1-4)Glc,0.66
same,glycan array binding signal (z-score),[2],-0.289
same,glycan array binding signal (z-score),[3],-0.522
same,glycan array binding signal (z-score),[4],0.854
same,glycan array binding signal (z-score),[5],-0.766
same,glycan array binding signal (z-score),GlcNAc(b1-6)GalNAc,2.85
same,glycan array binding signal (z-score),Kdn(a2-3)Gal(b1-4)Glc,4.07
same,glycan array binding signal (z-score),[6],3.3
same,glycan array binding signal (z-score),[7],-0.524
same,glycan array binding signal (z-score),[8],-0.782
same,glycan array binding signal (z-score),Man(a1-6)Man,-0.696
same,glycan array binding signal (z-score),[9],-0.809
same,glycan array binding signal (z-score),[10],0.954
same,glycan array binding signal (z-score),[11],-1.04
same,glycan array binding signal (z-score),[12],-0.786
same,glycan array binding signal (z-score),[13],-0.792
same,glycan array binding signal (z-score),[14],-0.896
same,glycan array binding signal (z-score),[15],0.349
same,glycan array binding signal (z-score),[16],-0.862
same,glycan array binding signal (z-score),[17],-0.73
same,glycan array binding signal (z-score),[18],-0.363
